Assay [1] is described as follows: qHTS assay to identify aromatase inhibitors - cell viability counter screen (AID 743084;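 note: cells stimulated with testosterone during compound exposure; nearly all actives have a fitted effect of over 55% in size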; note: potency is the fitted concentration of half-maximal effect). (In qHTS, concentration-response curves come from the screen itself.)
Assay [2] has as its target Aryl hydrocarbon receptor (Homo sapiens) (UniProt P35869). Nature of the assay: qHTS assay to identify small molecule that activate the aryl hydrocarbon receptor (AhR) signaling pathway (AID 743085).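 Note: HG2L7.5c1 human HepG2 liver cells with stably integrated DRE-driven firefly reporter; series mostly up to about 70 µM; nearly all actives have a fitted effect of over 15% in size.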 The method, boiled down:
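A multiplexed format paired cell viability (CellTiter-Fluor fluorescence) with AhR-dependent luciferase output (ONE-Glo luminescence) in the same wells of HepG2 DRE-luc cells after 24 h compound exposure at 37C.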

Assay [3] is described as follows: qHTS assay to identify small molecule that activate the aryl hydrocarbon receptor (AhR) signaling pathway - cell viability counter screen (AID 743086). Note: nearly all actives have a fitted effect of over 45% in size. Note: potency is the fitted concentration of half-maximal effect. The method, boiled down: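 HepG2-AhR-luc (HG2L7.5c1) cells, 4000/well, were preincubated 5 h at 37C, exposed to compound in qHTS format for 24 hr at 37C, then given CellTiter-Fluor for 30 min; viability was read as fluorescence in the reporter wells.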

Assay [4] is described as follows: qHTS assay to identify small molecule antagonists of the peroxisome proliferator-activated receptor gamma (PPARg) signaling pathway - cell viability counter screen (AID 743194). Note: nearly all actives have a fitted effect of over 55% in size. Note: potency is the fitted concentration of half-maximal effect. Conditions: Potency: co-treated with 50 nM rosiglitazone unless noted. An outline of the steps: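 PPARg-UAS-bla HEK293H cells were plated, rested 5 h at 37 C, then treated with compounds plus rosiglitazone (50 nM final) for 17 h at 37 C; viability was then read by CellTiter-Glo luminescence after 30 min at room temperature.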

A short description of assay [5]: qHTS assay for small molecule agonists of the antioxidant response element (ARE) signaling pathway (AID 743202; active = well fitted activation curve with a large enough effect in the signal ratio in the repeat runs, not every such curve was filed as active; the % refers to the signal ratio; note: potency is the fitted concentration of half-maximal effect). An outline of the steps:
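Compounds delivered in DMSO to ARE-bla HepG2 cells (2,000 cells/well, pre-incubated 5 h) and left 16 h at 37 C. LiveBLAzer B/G FRET substrate then added for 2 h at RT before fluorescence reading.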

A short description of assay [6]: qHTS assay for small molecule agonists of the antioxidant response element (ARE) signaling pathway - cell viability counter screen (AID 743203; calls by dose curve; note: nearly all actives have a fitted effect of over 55% in size; note: potency is the fitted concentration of half-maximal effect). An outline of the steps: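 HepG2 cells carrying ARE-driven beta-lactamase; 2,000 cells/well; 5 hrs plating; compound pinned from DMSO; 16 hrs 37C/5% CO2; CellTiter-Glo added; 30 min RT; luminescence.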
Assay [7] is described as follows: qHTS assay to identify small molecule agonists of the peroxisome proliferator-activated receptor delta (PPARd) signaling pathway - cell viability counter screen (AID 743211). Note: nearly all actives have a fitted effect of over 55% in size. Note: potency is the fitted concentration of half-maximal effect. The method, boiled down:
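Tox21 library compounds, delivered in DMSO, were incubated 17 h with PPARd-bla HEK293H cells; cytotoxicity was taken from CellTiter-Glo luminescence read 30 min after reagent addition.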

Assay [8] is described as follows: qHTS assay to identify small molecule antagonists of the peroxisome proliferator-activated receptor delta (PPARd) signaling pathway - cell viability counter screen (AID 743213). Note: nearly all actives have a fitted effect of over 50% in size. Note: potency is the fitted concentration of half-maximal effect. The method, boiled down:
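Cytotoxicity counter screen: CellTiter-Glo luminescence read 30 min after addition, in the same wells as the reporter assay. There, PPARd UAS-bla HEK293H cells (3000/well) were treated 17 h at 37 C with compound and 300 nM L165041.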

A short description of assay [9]: qHTS assay to identify small molecule agonists of the farnesoid-X-receptor (FXR) signaling pathway - cell viability counter screen (AID 743218). Note: nearly all actives have a fitted effect of over 45% in size. Note: potency is the fitted concentration of half-maximal effect. An outline of the steps:
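HEK 293T FXR-bla cells; 5 h pre-incubation, 16 h compound exposure at 37 C; LiveBLAzer substrate 2 h RT, then CellTiter-Glo 30 min RT, luminescence.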

Assay [10] is described as follows: qHTS assay to identify small molecule antagonists of the farnesoid-X-receptor (FXR) signaling pathway - cell viability counter screen (AID 743221; active = well fitted cell-killing curve with a large enough effect in the repeat runs, not every such curve was filed as active; note: nearly all actives have a fitted effect of over 50% in size; note: potency is the fitted concentration of half-maximal effect). An outline of the steps: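 Cytotoxicity is taken from ATP luminescence (CellTiter-Glo, 30 min, room temperature) in FXR-bla HEK 293T cells previously incubated 16 h at 37 C with compound and chenodeoxycholic acid at 50 uM final.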

In assay [11] the target is Vitamin D3 receptor (Homo sapiens) (UniProt P11473). In words: qHTS assay to identify small molecule antagonists of the vitamin D receptor (VDR) signaling pathway (AID 743223; active = well fitted inhibition curve with a large enough effect in the signal ratio in the repeat runs, not every such curve was filed as active; the % refers to the signal ratio). The method, boiled down: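 Quantitative HTS in VDR-bla reporter cells stimulated with 1alpha,25-dihydroxyvitamin D3, 3 nM final. Compound exposure 16 h, 37C, 5% CO2. Read-out: beta-lactamase FRET substrate fluorescence, 2 h RT.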

For assay [12], the target named is Peroxisome proliferator-activated receptor gamma (Homo sapiens) (UniProt P37231). Nature of the assay: qHTS assay to identify small molecule agonists of the peroxisome proliferator-activated receptor gamma (PPARg) signaling pathway (AID 743094; active = well fitted activation curve with a large enough effect in the signal ratio in the repeat runs, not every such curve was filed as active; the % refers to the signal ratio). The method, boiled down: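 Beta-lactamase FRET fluorescence was the read-out after a 1 h room-temperature substrate step, following 17 h compound treatment at 37C of HEK293H cells expressing a UAS-driven bla reporter responsive to PPARg.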

The nature of assay [13]: qHTS assay for small molecule activators of the heat shock response signaling pathway - cell viability counter screen (AID 743209). Note: nearly all actives have a fitted effect of over 50% in size. Note: potency is the fitted concentration of half-maximal effect. An outline of the steps:
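Luminescence from CellTiter-Glo, added after the beta-lactamase FRET read, gave the viability signal. Cells were HSE-bla HeLa treated with DMSO-dissolved compounds for 5 h at 37 C following overnight plating.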

Assay [14] is described as follows: qHTS assay for small molecule activators of the heat shock response signaling pathway (AID 743210; active = well fitted activation curve with a large enough effect in the signal ratio in the repeat runs, with a control signal flat, not every such curve was filed as active; the % refers to the signal ratio;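 note: HeLa cells with beta-lactamase reporter driven by heat shock elements; series mostly up to about 63 µM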). The method, boiled down:
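Reporter gene assay: HeLa cells stably bearing an HSE-bla construct, compound treatment 5 h at 37 C, LiveBLAzer substrate 2.5 h at RT, fluorescence intensity.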

For assay [15], the target named is Peroxisome proliferator-activated receptor delta (Homo sapiens) (UniProt Q03181). Nature of the assay: qHTS assay to identify small molecule agonists of the peroxisome proliferator-activated receptor delta (PPARd) signaling pathway (AID 743212; calls by dose curve). The method, boiled down: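 A PPARd-bla HEK293H line with beta-lactamase under an Upstream Activator Sequence is treated with compounds at 37 C. Substrate loading for 2 h at room temperature precedes the fluorescence measurement.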

Assay [16] has the same target. Nature of the assay: qHTS assay to identify small molecule antagonists of the peroxisome proliferator-activated receptor delta (PPARd) signaling pathway (AID 743215; active = well fitted inhibition curve with a large enough effect in the signal ratio in the repeat runs, not every such curve was filed as active; the % refers to the signal ratio;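 note: cells stimulated with agonist L165041 at 300 nM final during compound exposure; series mostly up to about 62 µM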). An outline of the steps:
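Read-out is beta-lactamase FRET fluorescence, measured 2 h after substrate addition at room temperature. Beforehand, UAS-bla HEK293H cells carrying the PPARd reporter were exposed to compounds with L165041 at 300 nM final for 17 h at 37 C.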

Assay [17] deals with Bile acid receptor (Homo sapiens) (UniProt Q96RI1). Nature of the assay: qHTS assay to identify small molecule antagonists of the farnesoid-X-receptor (FXR) signaling pathway (AID 743217; active = well fitted inhibition curve with a large enough effect in the signal ratio in the repeat runs, not every such curve was filed as active; the % refers to the signal ratio). An outline of the steps:
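HEK 293T FXR-UAS-bla, 5000 cells/well; compound + CDCA 50 uM final; 16 h, 37 °C; B/G FRET substrate 2 h RT; fluorescence.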

Assay [18] has the same target. Nature of the assay: qHTS assay to identify small molecule agonists of the farnesoid-X-receptor (FXR) signaling pathway (AID 743220; active = well fitted activation curve with a large enough effect in the signal ratio in the repeat runs, not every such curve was filed as active; the % refers to the signal ratio). The method, boiled down:
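Beta-lactamase reporter under UAS control in GeneBLAzer FXR HEK 293T cells (5000/well) measured with LiveBLAzer FRET substrate after 2 h at room temperature. Compound exposure lasted 16 h at 37C.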

The target of assay [19] is Vitamin D3 receptor (Homo sapiens) (UniProt P11473). Nature of the assay: qHTS assay to identify small molecule agonists of the vitamin D receptor (VDR) signaling pathway (AID 743222; calls by dose curve). An outline of the steps: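 VDR-bla cells, 2,000/well; 4 h preincubation 37C; cpd (DMSO) 16 h; LiveBLAzer B/G substrate 2 h RT; fluorescence intensity read.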

Values joined by “and” are separate entries in the source; they are usually repeats but may differ in a detail not shown here. Equal values may be shown once. Results filed as inconclusive are left out. More than one record can exist for a structure, and the calls need not agree. Active and inactive are the calls of the source. Unless noted, calls come from the whole dose curve; as a rule, active = well fitted curve in the direction sought with a large enough effect in the repeat runs; inconclusive = weak or mixed curves; inactive = no such curve, though single readings can be large; an effect the other way counts as inactive or inconclusive.

Bile acid receptor (Homo sapiens), sequence (Q96RI1 whole entry, looked up): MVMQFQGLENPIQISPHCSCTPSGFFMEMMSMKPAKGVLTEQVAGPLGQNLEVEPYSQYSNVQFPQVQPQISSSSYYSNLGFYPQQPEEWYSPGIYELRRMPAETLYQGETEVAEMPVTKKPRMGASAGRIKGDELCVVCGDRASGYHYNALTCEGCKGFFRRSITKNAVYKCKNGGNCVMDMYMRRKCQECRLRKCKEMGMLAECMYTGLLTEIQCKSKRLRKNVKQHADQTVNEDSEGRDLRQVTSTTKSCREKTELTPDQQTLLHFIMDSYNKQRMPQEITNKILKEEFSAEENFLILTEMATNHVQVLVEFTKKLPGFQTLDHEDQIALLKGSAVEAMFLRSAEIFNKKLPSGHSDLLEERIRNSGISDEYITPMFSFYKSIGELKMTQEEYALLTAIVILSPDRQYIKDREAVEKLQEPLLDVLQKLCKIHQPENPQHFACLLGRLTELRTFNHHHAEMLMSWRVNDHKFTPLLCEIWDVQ
Peroxisome proliferator-activated receptor delta (Homo sapiens), sequence (Q03181 whole entry, looked up): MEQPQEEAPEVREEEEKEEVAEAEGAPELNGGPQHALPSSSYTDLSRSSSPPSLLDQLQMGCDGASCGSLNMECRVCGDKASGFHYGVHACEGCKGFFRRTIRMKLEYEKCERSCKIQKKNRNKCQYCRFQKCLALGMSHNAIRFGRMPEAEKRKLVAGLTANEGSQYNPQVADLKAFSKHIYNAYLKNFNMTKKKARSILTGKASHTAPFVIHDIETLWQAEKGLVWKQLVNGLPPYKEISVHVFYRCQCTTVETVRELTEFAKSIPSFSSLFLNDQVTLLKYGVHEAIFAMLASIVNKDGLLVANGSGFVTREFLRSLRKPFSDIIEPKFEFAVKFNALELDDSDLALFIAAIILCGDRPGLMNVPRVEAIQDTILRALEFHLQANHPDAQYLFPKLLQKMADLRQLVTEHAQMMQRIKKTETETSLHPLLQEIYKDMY
Peroxisome proliferator-activated receptor gamma (Homo sapiens), sequence (P37231 whole entry, looked up): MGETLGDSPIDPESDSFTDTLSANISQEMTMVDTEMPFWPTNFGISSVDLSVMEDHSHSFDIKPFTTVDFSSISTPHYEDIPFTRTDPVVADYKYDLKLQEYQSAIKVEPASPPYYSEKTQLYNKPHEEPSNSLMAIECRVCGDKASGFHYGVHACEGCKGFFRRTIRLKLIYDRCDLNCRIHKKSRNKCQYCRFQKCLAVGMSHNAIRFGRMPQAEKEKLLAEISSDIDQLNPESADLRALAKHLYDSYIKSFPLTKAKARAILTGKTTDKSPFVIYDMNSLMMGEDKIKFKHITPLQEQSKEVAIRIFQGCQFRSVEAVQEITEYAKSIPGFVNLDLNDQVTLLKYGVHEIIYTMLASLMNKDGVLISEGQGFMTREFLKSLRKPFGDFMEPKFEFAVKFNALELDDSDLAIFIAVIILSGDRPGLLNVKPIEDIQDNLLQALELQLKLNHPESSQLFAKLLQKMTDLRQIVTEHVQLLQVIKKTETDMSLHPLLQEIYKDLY
Aryl hydrocarbon receptor (Homo sapiens), sequence (P35869 whole entry, looked up): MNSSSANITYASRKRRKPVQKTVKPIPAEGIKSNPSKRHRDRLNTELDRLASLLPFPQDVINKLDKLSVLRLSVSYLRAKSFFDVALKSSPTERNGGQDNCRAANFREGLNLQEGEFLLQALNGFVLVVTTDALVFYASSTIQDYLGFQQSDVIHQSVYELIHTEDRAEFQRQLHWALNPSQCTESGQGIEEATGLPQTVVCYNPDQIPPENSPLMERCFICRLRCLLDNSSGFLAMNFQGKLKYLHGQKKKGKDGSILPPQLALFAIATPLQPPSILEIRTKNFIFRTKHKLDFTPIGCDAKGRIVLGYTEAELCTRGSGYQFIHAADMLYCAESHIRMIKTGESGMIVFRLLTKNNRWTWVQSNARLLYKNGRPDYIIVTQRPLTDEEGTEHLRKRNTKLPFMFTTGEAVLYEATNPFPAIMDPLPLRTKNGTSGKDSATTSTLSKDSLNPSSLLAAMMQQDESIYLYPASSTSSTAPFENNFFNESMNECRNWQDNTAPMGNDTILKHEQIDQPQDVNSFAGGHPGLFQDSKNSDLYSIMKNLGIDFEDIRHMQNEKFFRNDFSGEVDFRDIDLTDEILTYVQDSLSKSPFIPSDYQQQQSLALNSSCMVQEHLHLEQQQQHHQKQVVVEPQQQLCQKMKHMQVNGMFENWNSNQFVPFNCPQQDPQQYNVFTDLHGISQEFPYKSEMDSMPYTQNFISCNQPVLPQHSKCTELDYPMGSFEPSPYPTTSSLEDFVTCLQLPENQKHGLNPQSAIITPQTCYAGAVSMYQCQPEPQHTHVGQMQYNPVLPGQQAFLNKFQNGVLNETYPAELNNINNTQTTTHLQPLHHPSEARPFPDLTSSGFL
Vitamin D3 receptor (Homo sapiens), sequence (P11473 whole entry, looked up): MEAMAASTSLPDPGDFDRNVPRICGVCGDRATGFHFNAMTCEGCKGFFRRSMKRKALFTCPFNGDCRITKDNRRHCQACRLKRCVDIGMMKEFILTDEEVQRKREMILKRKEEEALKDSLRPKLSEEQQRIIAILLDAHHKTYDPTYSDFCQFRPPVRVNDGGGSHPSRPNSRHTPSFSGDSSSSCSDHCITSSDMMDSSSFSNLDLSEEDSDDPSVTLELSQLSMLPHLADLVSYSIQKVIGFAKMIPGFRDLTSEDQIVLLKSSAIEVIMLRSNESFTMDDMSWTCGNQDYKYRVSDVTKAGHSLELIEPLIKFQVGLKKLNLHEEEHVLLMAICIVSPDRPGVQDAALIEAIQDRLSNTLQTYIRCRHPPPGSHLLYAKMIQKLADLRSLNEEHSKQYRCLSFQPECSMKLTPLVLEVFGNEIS

As for `CN(C)CCc1c[nH]c2ccccc12`, the Potency result in assay [1], in assay [2], in [3], in assay [4], in assay [5] and in [6] was “inactive” throughout. Moreover, the Potency result in [7], in assay [8], in assay [9], in assay [10] and in [11] was “inactive” each time.
As to `C[N+]1(C)[C@@H]2CC[C@H]1CC(OC(=O)C(CO)c1ccccc1)C2` (stereo not given in full), the Potency entry in assay [1], in assay [2], in [3], in assay [12], in [4] and in assay [6] was “inactive” each time. Besides, the Potency entry in [13], in assay [14], in [7], in [15], in assay [8] and in assay [16] was “inactive” in each case. Further, the Potency entry in assay [9] was “inactive”.
`CC(=O)[O-].CC(=O)[O-].O.O.[Zn+2]`: the Potency entry in assay [1], in assay [2], in assay [3], in [4], in [5] and in [6] was “inactive” each time. In addition, the Potency result in assay [13], in assay [7], in [8], in [9] and in assay [10] was “inactive” each time.
As to `C=Cc1cccc(CCl)c1`, the Potency result in [1], in assay [2], in [3], in [4], in assay [6] and in [13] was “inactive” each time. For the same molecule, the Potency result in assay [14], in [7], in [8], in [17], in assay [9] and in assay [10] was “inactive” each time. The Potency in [5] is 55.9 µM (active).
In the case of `C[C@]12C/C(=C/O)C(=O)C[C@@H]1CC[C@@H]1[C@@H]2CC[C@@]2(C)[C@H]1CC[C@]2(C)O`, the Potency entry in [1], in [2], in assay [3], in [4], in [6] and in assay [13] was “inactive” throughout. Further, the Potency result in [8], in assay [10] and in assay [11] was “inactive” throughout. Besides, the Potency is 5.96 µM (active) in assay [5] and 49.4 µM (active) in [7].
On to `CCN(CC)CCc1c[nH]c2ccccc12`, for which the Potency entry in assay [1], in [2], in assay [3], in assay [12], in assay [4] and in assay [6] was “inactive” in each case. Moreover, the Potency entry in assay [13], in assay [7], in assay [15], in [8], in assay [17] and in assay [9] was “inactive” in each case. For the same molecule, the Potency result in assay [10] is “inactive”.
With `CC(C)C(Br)C(=O)NC(N)=O` (stereo not given), the Potency entry in [1], in [2], in assay [3], in [12], in assay [4] and in assay [6] was “inactive” each time. The Potency result in [13], in assay [14], in assay [7], in assay [15], in assay [8] and in assay [16] was “inactive” in each case. Further, the Potency entry in assay [17], in assay [9], in assay [18], in assay [10], in assay [19] and in [11] was “inactive” in each case.
For the molecule `CCCCCCCCCCCCCCn1cc[n+](C)c1`, the Potency in assay [1] was 8.65 µM (active) and 38.1 µM (active); in assay [3], 34.4 µM (active); in assay [4], 9.79 µM [setting not given] (active) and inactive; in assay [6] it was 24.4 µM (active) and 30.3 µM (active) and inactive; in assay [13], 19.5 µM (active) and 21.6 µM (active) and inactive; in assay [7], 24.6 µM (active) and 21.6 µM (active) and inactive. The Potency in assay [8] is 21.6 µM (active); in assay [9] it was 21.9 µM (active) and inactive; in assay [10], 24.6 µM (active) and 54.4 µM (active) and inactive. The Potency result in [2], in assay [16] and in assay [11] was “inactive” in each case.
`CC(C)c1c(CN(C)C(C)Cc2ccccc2)n(C)n(-c2ccccc2)c1=O` (stereo not given): the Potency result in assay [1], in assay [2], in assay [3], in assay [12], in assay [6] and in [13] was “inactive” each time. Moreover, the Potency entry in [14], in assay [7], in [15], in [18], in [10] and in assay [19] was “inactive” each time. Also, the Potency in [8] is 13.3 µM (active).
With `CC[C@H](C)[C@H]1O[C@]2(C=C[C@@H]1C)C[C@@H]1C[C@@H](C/C=C(\C)[C@@H](O[C@H]3C[C@H](OC)[C@@H](O[C@H]4C[C@H](OC)[C@@H](NC)[C@H](C)O4)[C@H](C)O3)[C@@H](C)/C=C/C=C3\CO[C@@H]4[C@H](O)C(C)=C[C@@H](C(=O)O1)[C@]34O)O2`, the Potency in [1] is 9.69 µM (active); in assay [3] it was 4.33 µM (active); in assay [4], 2.45 µM (active); in assay [6], 4.33 µM (active); in assay [13], 13.8 µM (active); in [7], 3.09 µM (active). Further, the results for the Potency in assay [8], in assay [9] and in assay [10] were 3.89 µM (active), 5.49 µM (active) and 8.71 µM (active), respectively. In addition, in assay [2], the Potency result was “inactive”.

These data come from PubChem BioAssay (Tox21).
